Compound activity (PubChem BioAssay)
HCV inh = inhibitors of hepatitis C virus infection; Potency, µM (highest dose often 41.8 µM), hits mostly inhibitors; Huh7.5.1 HCVcc-Cre infection, luciferase reporter, 44 h; hit rate 3.4% among 340,000
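HCVcc-Cre virus at an moi near 0.5 was added right after compound to cells cultured 4 h from seeding (1,000 cells/well). Luciferase activity was determined 44 h later, 15 min after substrate addition at RT.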
Cycloheximide cs = counter-screen for Shiga toxin inhibitors: cycloheximide protein synthesis inhibition; hit rate 12% among 300,000; cell reporter, cycloheximide protein synthesis inhibition counterscreen; max response, %; in the data active = max response mostly above about 13%, no sharp cut-off; inactive = mostly below about 14%; also: read at 38.3 µM for the half of the compounds with a filed dose
Pf growth 48h = inhibits P. falciparum growth in the first generation, 48 h; P. falciparum luciferase growth in erythrocytes, 48 h; Potency, µM (titrated, usually from 28.7 µM), actives largely listed as inhibitors; hit rate 5.9% among 310,000; AID 504832
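Luminescence readout; reporter = integrated firefly luciferase in P. falciparum. RBC culture at 2% hematocrit, 0.1% parasitemia final, 37 C/5% CO2; decreased signal taken as growth inhibition.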
Shiga inhibitor = inhibitors of Shiga toxin in Vero cells | Vero cells, Shiga toxin protein synthesis inhibition reporter | inhibition, % at 38.7 µM | hit rate 9.2% among 290,000 | AID 2315; in the data active = inhibition mostly above about 28%, no sharp cut-off; inactive = mostly below about 43%
Pf growth 96h = inhibits malaria parasite growth, 96 h; P. falciparum luciferase reporter growth, 96 h; Potency, µM (doses to about 28.7 µM), hits mostly inhibitors; hit rate 6.9% among 320,000; AID 504834
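P. falciparum expressing integrated firefly luciferase grown in erythrocytes (2% hematocrit, 0.05% parasitemia final) with compounds for 96 hours at 37 C, 5% CO2. Growth inhibition read as loss of luminescence after adding luciferase detection reagent.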
AMA1-RON2 inh = disrupts binding of P. falciparum AMA1 to RON2; AlphaScreen AMA1-biotinylated RON2 peptide binding; Potency, µM (doses to about 58.2 µM), actives largely listed as inhibitors; hit rate 0.2% among 360,000; AID 720542; also: nearly all actives have a fitted effect of over 45% in size
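AMA1 (3D7) with his tag at 25 nM final met compounds first, then biotinylated RON2 peptide at 25 nM; detection used donor plus acceptor beads, 10 µg/mL apiece, read by AlphaScreen after 30 min at room temperature.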
Of the large screens only hits and unclear results are named; the others gave an inactive call. In the library only some 21% were active in any assay of this set; here they are far more common. Unless noted, calls follow the shape of the dose curve; as a rule, active = well fitted curve in the direction sought with a large enough effect; inconclusive = small, poorly fitted or top-dose-only effect, or another doubt; inactive = no such curve, though single readings can be large; an effect the other way counts as inactive or inconclusive.

O=C(COc1ccc(/C=N/NC(=O)c2ccccc2)cc1)Nc1ccc([N+](=O)[O-])cc1	none
Cc1ccc(S(=O)(=O)[N-]c2nc3ccccc3nc2-n2cc[n+](Cc3ccccc3)c2)cc1	HCV inh inconclusive, Pf growth 48h 4.15µM, Pf growth 96h 1.47µM
Cc1ccc2c(c1)c1ncnc(N3CCC4(CC3)OCCO4)c1n2C	Cycloheximide cs 33, Shiga inhibitor 64 (no result: HCV inh, AMA1-RON2 inh)
CCOC1=C2[C@H]([C@H]3C(=O)N(c4ccccc4)C(=O)[C@H]3C1)[C@@H](C(C)C)N(S(=O)(=O)c1ccc(C)cc1)[C@H]2c1ccccc1	none (no result: HCV inh, Cycloheximide cs, Pf growth 48h, Shiga inhibitor, Pf growth 96h)
O=C(CC1(O)C(=O)Nc2cc(Cl)cc(Cl)c21)c1ccccc1O (configuration not stated)	HCV inh 25.1µM
O=[N+]([O-])c1cccc(NC(=S)Nc2nc(-c3ccc(Cl)cc3Cl)cs2)c1	Pf growth 48h 5.86µM (no result: HCV inh, AMA1-RON2 inh)
O=S1(=O)CC(N2CC=CC2)CN1Cc1cn(Cc2ccc(Cl)cc2)nn1 (configuration not stated)	none (no result: HCV inh, Cycloheximide cs, Pf growth 48h, Shiga inhibitor, Pf growth 96h)
Cc1ccc2c(c1)C(=O)N1[C@H]3c4ccccc4OC[C@@H]3[C@H](c3ccccc3)[C@]1(C)C(=O)N2	HCV inh inconclusive (no result: Cycloheximide cs, Pf growth 48h, Shiga inhibitor, Pf growth 96h)
Cc1cc(C(F)F)n2nc(C(=O)Nc3sc4c(c3C#N)CCC(C)C4)nc2n1 (configuration not stated)	none
COc1ccc(Nc2c(-c3ccco3)nc3cccc(C)n23)cc1	Pf growth 96h 2.6µM
Cc1nn(-c2ccccc2)c(C)c1NC(=O)COC(=O)c1cccc(OC(F)F)c1	none (no result: Cycloheximide cs, Shiga inhibitor)
O=C1NC(=S)N/C1=C/c1ccc2c(c1)OCO2	none
Cc1ccc(NC(=S)NC(NC(=O)c2ccccc2)C(Cl)(Cl)Cl)c(C)c1 (configuration not stated)	HCV inh inconclusive, Pf growth 48h 10.4µM, Pf growth 96h inconclusive
COc1cccc(CN(C)C(=O)c2ccc3c(=O)n4c(nc3c2)CCC4)c1OC	Cycloheximide cs 36
NC1=C(Br)C(=O)c2ccccc2C1=O	HCV inh inconclusive, Cycloheximide cs 31, Pf growth 48h 2.6µM, Shiga inhibitor 81, Pf growth 96h 1µM
Nc1cc(=O)nc(SCC(=O)NC2CCCCC2)n1-c1ccccc1	none
O=C(CC(=O)c1ccccc1)Nc1cccnc1Cl	Cycloheximide cs 44, Shiga inhibitor 73
Cc1csc(NC(=O)c2nc3nccc(C)n3n2)n1	Cycloheximide cs 18, Shiga inhibitor 72 (no result: Pf growth 96h)
C=CCNS(=O)(=O)c1ccc(OC)c(C)c1	none (no result: Pf growth 96h)
CCN(CC)CCCNC(=O)CNC(=O)c1nn(-c2ccc(OC)cc2OC)c(=O)c2ccccc12	none (no result: HCV inh, Cycloheximide cs, Pf growth 48h, Shiga inhibitor, Pf growth 96h)
COc1ccc(C2CC(O)(c3ccccc3)Oc3cc(OC)ccc32)cc1 (configuration not stated)	HCV inh 4.5µM, Pf growth 48h 12µM, Pf growth 96h inconclusive
O=c1[nH]c2ccccc2cc1CN(CC1CCCO1)S(=O)(=O)c1ccc(Cl)cc1 (configuration not stated)	none
CCCSc1nc(C)c(C(C)=O)cc1C#N	HCV inh inconclusive (no result: Pf growth 96h)
CC1CN(S(=O)(=O)c2ccccc2)C(C)N1C(=O)N1CCOCC1 (configuration not stated)	none
O=C1/C(=C/c2ccc(O)c(O)c2)Oc2ccccc21	Cycloheximide cs 35, Shiga inhibitor 77 (no result: HCV inh, Pf growth 48h, Pf growth 96h, AMA1-RON2 inh)
Cc1c(C(=O)NCCNc2ncc(C(F)(F)F)cc2Cl)cccc1[N+](=O)[O-]	HCV inh 11µM
Cc1cccc(CN2CCN(C3CN(Cc4ccc([N+](=O)[O-])cc4)S(=O)(=O)C3)CC2)c1 (configuration not stated)	none (no result: HCV inh, Cycloheximide cs, Pf growth 48h, Shiga inhibitor, Pf growth 96h)
Cc1cc(C)cc(Nc2ncc3c(n2)CCCC3=O)c1	Cycloheximide cs 17.0 (no result: Pf growth 96h)
O=C(CSc1ccccc1)NC1CCCCCC1	Cycloheximide cs 49.3, Shiga inhibitor 117.9, Pf growth 96h inconclusive
CCN(CC)CCCN(C(=O)Cn1nnc(-c2ccc(OC)c(OC)c2)n1)C(C(=O)NC(C)(C)C)c1ccc(F)cc1 (configuration not stated)	Pf growth 48h inconclusive, Pf growth 96h inconclusive
O=C(Nc1ccc(Cl)c(Cl)c1)c1ccncc1	Cycloheximide cs 31, Shiga inhibitor 101, Pf growth 96h 15µM
COCCCn1c(=O)c2sccc2n(Cc2cc(C(=O)OC)ccc2OC)c1=O	HCV inh inconclusive, Pf growth 48h inconclusive
COc1ccccc1CNC(=O)[C@@H](NC(=O)C1CCN(C(=O)[C@@H]2CCCN2)CC1)C(C)C	none
Cc1ccc2nc(-c3ccc(NC(=S)NC(=O)C(C)C)cc3)sc2c1	Cycloheximide cs 53, Shiga inhibitor 84 (no result: Pf growth 96h)
Cc1cc(NC(=O)C2CC(=O)N(c3cccc(Cl)c3)C2)no1 (configuration not stated)	none
C=CCOCCN(CC)CC	none
COc1cccc(/C=N/NC(=O)c2cc3c(OC)cccc3[nH]2)c1O	HCV inh inconclusive, Pf growth 48h inconclusive, Pf growth 96h 1.85µM
Cc1nc(-c2ccc(C(=O)Nc3cccc(F)c3)cc2)cs1	HCV inh 3.55µM, Cycloheximide cs 16.9, Shiga inhibitor 17.7
O=C(Nc1ccccc1F)c1ccn[nH]1	Cycloheximide cs 22, Shiga inhibitor 47
Cc1ccc(C)c(N=Nc2nc3ccccc3n2C)c1	HCV inh 14µM, Cycloheximide cs 47, Pf growth 48h 0.52µM, Shiga inhibitor 76, Pf growth 96h 0.47µM, AMA1-RON2 inh 11µM
O=C(N/N=C/c1cccc(F)c1)c1c(O)c2ccccc2[nH]c1=O	HCV inh 13µM
COC(=O)c1ccc(COc2ccc(/C=N/O)cc2OC)o1	Cycloheximide cs 20, Shiga inhibitor 71, Pf growth 96h inconclusive
Cc1ccn(-c2cc(O)c(-n3ccc(C)n3)cc2O)n1	Cycloheximide cs 14.1
CC(=O)Nc1c([N+](=O)[O-])cc2c3c(cccc13)CC2	none (no result: HCV inh, Cycloheximide cs, Pf growth 48h, Shiga inhibitor, Pf growth 96h)
CC(C(=O)N1CCN(C(=O)c2ccco2)CC1)n1sc2ccccc2c1=O (configuration not stated)	Pf growth 48h inconclusive
COc1cc(/C=C2/SC(=NCc3ccccc3)N(Cc3ccccc3)C2=O)ccc1O	none (no result: Pf growth 48h)
Cc1ccc(NC(=O)c2ccc(Cl)c(N3C(=O)C=CC3=O)c2)cc1	Cycloheximide cs 57, Shiga inhibitor 81
NC(=O)Cc1nc(-c2ccc([N+](=O)[O-])cc2)cs1	none
O=C1c2ccccc2C(=O)N1CCSc1ccccc1	Cycloheximide cs 34 (no result: Pf growth 48h)
CCN1/C(=C/c2ccc3cc(C)ccc3[n+]2CC)Sc2cc(C)c(C)cc21	HCV inh 1.1µM, Pf growth 48h 2.1µM
